Results taken from the supplement of paper PMC10849652.
The full data set covers some 7,900 targets. This sample favours those with a hit. About 0.6% of all pairs of compound and target were hits. Values without a mark were called inactive.

Columns and labels:
Experiment in all cases: log2 fold change, soluble protein after heating vs DMSO (PISA); higher = thermal stabilisation; K562 cells, 10 uM, 30 min; active = over 0.2 and 3.5 SD of the protein, either way, in both replicates (recomputed)
[1] = compound: Cc1ccc(NC(=O)c2ccc(CN3CC[C@H](N(C)C)C3)c(C(F)(F)F)c2)cc1Nc1nccc(-c2cncnc2)n1 [bafetinib]
Outline: (§1)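 K562 cells (2×10^6 cells/mL) were treated with 10 μM compound for 30 min, and aliquots were heated for 3 min over 48°C-58°C. Pooled aliquots were extracted in PBS with 0.5% NP-40 at 4°C, and the supernatant after 21,000xg for 90 min was measured by TMTpro 16plex LC-MS/MS with channel sums equalised. Reported thermal stability, relative to control samples and from duplicates, is a log2 fold change.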

[2] = compound: FC(F)(F)c1ccc(/C=C/c2nc(COc3ccc(CCCCn4ccnn4)cc3)co2)cc1 [mubritinib]
Outline: as §1

[3] = compound: C[C@@H](Oc1cc(-c2cnn(C3CCNCC3)c2)cnc1N)c1c(Cl)ccc(F)c1Cl [crizotinib]
Outline: as §1

[4] = compound: C[C@@H]1COCCN1C2=NC(=NC(=C2)C3(CC3)S(=O)(=O)C)C4=C5C=CNC5=CC=C4
Outline: as §1

[5] = compound: C[C@H](C1=CC=C(C=C1)C(=O)NC2=C3C=CNC3=NC=C2)N
Outline: as §1

[6] = compound: C[C@H](Nc1ncnc2nc[nH]c12)c1cc2cccc(Cl)c2c(=O)n1-c1ccccc1 [duvelisib]
Outline: as §1

[7] = compound: Cc1cc(Nc2cc(CN3CCOCC3)c3nc(C)c(Cc4ccc(Cl)cc4F)n3n2)n[nH]1 [gandotinib]
Outline: as §1

[8] = compound: Cc1cc(Nc2cc(N3CCN(C)CC3)nc(Sc3ccc(NC(=O)C4CC4)cc3)n2)n[nH]1 [tozasertib]
Outline: as §1

[9] = compound: Cc1cc(SCc2sc(-c3ccc(C(F)(F)F)cc3)nc2C)ccc1OCC(=O)O
Outline: as §1

[10] = compound: Cc1ccc(-n2nc(C(C)(C)C)cc2NC(=O)Nc2ccc(OCCN3CCOCC3)c3ccccc23)cc1 [doramapimod]
Outline: as §1

[11] = compound: Cc1ccc(C(=O)N(CCCN)[C@@H](c2nc3cc(Cl)ccc3c(=O)n2Cc2ccccc2)C(C)C)cc1 [ispinesib]
Outline: as §1

[12] = compound: Cc1cccc(CC(=O)N2CCc3c2ccc(-c2cn(C)c4ncnc(N)c24)c3F)n1
Outline: as §1

[13] = compound: Cc1nc(Nc2ncc(C(=O)Nc3c(C)cccc3Cl)s2)cc(N2CCN(CCO)CC2)n1 [dasatinib]
Outline: as §1

[14] = compound: Cn1cc(-c2ccc3c(c2)CCN3C(=O)Cc2cccc(C(F)(F)F)c2)c2c(N)ncnc21
Outline: as §1

[15] = compound: Cn1cc(-c2ccc3nnc(C(F)(F)c4ccc5ncccc5c4)n3n2)cn1
Outline: as §1

[16] = compound: Cn1cncc1[C@@](N)(c1ccc(Cl)cc1)c1ccc2c(c1)c(-c1cccc(Cl)c1)cc(=O)n2C [tipifarnib]
Outline: as §1

[17] = compound: CS(=O)(=O)c1ccc(-c2cnc(N)c(C(=O)Nc3ccccc3)n2)cc1
Outline: as §1

[18] = compound: Cc1cn(-c2cc(NC(=O)c3ccc(C)c(Nc4nccc(-c5cccnc5)n4)c3)cc(C(F)(F)F)c2)cn1 [nilotinib]
Outline: as §1

[19] = compound: Cc1nc(Nc2n[nH]c3c2CN(C(=O)N[C@H](CN(C)C)c2ccccc2)C3(C)C)c2sccc2n1
Outline: as §1

[20] = compound: Cc1ncc(-c2ccnc(Nc3ccc(S(C)(=O)=O)cc3)n2)n1C(C)C
Outline: as §1

Sequence of UniProt Q504Q3 (Q504Q3 whole entry, looked up): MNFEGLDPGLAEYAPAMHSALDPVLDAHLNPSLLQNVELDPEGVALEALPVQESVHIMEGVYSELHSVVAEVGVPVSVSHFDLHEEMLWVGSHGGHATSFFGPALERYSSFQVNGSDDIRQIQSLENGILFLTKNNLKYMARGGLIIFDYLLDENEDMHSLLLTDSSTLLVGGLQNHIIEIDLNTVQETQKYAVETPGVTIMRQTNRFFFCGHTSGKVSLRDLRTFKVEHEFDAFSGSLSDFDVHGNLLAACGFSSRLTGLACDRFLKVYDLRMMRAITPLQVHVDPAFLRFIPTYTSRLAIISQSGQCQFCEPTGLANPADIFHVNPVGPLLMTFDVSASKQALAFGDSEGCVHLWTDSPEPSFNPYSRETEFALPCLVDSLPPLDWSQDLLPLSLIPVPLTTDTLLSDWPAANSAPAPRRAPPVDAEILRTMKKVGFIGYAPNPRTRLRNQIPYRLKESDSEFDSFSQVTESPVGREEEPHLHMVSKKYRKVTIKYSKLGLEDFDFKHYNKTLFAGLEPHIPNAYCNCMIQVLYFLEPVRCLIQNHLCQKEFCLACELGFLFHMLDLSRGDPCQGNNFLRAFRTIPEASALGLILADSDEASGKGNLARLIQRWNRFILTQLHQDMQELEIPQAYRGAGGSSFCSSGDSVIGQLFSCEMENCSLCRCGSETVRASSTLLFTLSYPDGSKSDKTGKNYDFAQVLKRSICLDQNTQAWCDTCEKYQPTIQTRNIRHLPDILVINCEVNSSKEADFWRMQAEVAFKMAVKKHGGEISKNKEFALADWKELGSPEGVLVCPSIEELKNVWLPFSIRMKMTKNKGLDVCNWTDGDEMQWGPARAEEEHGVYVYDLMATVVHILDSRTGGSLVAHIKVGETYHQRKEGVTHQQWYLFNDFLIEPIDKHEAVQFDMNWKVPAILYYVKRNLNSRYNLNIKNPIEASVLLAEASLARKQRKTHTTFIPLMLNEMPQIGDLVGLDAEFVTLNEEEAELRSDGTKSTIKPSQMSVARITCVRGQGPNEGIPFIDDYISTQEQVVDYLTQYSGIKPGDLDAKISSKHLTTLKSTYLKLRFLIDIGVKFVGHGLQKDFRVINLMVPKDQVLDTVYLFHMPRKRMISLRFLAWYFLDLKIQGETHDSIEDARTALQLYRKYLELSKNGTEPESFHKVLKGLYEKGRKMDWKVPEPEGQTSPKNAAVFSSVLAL
Sequence of UniProt Q15126 (Q15126 whole entry, looked up): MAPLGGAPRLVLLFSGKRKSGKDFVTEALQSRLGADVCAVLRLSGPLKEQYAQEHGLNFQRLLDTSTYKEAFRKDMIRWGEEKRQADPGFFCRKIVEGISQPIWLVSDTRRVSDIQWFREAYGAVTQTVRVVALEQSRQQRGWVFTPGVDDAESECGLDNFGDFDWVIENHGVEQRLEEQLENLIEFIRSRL
Sequence of UniProt P41247 (P41247 whole entry, looked up): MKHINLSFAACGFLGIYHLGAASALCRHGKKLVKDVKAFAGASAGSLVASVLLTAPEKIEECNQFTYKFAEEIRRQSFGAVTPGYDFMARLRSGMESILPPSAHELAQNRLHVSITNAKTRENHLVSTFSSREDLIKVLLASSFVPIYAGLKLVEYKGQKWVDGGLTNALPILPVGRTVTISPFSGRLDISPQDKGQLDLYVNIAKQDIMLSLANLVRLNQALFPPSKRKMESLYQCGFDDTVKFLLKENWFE
Sequence of UniProt Q9UHX1 (Q9UHX1 whole entry, looked up): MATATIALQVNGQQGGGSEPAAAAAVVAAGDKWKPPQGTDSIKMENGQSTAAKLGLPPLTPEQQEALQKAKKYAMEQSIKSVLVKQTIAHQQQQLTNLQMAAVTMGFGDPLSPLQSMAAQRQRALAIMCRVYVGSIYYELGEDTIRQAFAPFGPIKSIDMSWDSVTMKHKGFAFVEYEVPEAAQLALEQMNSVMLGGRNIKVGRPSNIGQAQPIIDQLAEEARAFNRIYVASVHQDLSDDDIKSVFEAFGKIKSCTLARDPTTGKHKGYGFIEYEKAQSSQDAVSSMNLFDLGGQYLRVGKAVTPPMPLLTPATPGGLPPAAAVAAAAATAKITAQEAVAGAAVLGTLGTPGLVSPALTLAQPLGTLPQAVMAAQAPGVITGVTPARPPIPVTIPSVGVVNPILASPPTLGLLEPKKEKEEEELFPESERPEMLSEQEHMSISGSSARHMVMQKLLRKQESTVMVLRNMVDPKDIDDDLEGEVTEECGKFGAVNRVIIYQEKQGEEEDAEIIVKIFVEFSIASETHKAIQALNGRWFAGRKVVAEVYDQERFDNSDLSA
Sequence of UniProt Q9NUJ7 (Q9NUJ7 whole entry, looked up): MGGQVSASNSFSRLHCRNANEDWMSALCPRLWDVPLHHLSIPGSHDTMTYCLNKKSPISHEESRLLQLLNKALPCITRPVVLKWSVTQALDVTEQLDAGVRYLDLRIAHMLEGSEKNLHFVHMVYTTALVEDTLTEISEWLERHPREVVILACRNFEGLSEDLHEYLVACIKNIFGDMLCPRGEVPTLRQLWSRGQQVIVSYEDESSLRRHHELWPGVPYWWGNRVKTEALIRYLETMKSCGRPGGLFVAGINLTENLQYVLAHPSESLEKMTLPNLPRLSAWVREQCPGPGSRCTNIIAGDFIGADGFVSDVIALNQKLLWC
Sequence of UniProt Q9NYI0 (Q9NYI0 whole entry, looked up): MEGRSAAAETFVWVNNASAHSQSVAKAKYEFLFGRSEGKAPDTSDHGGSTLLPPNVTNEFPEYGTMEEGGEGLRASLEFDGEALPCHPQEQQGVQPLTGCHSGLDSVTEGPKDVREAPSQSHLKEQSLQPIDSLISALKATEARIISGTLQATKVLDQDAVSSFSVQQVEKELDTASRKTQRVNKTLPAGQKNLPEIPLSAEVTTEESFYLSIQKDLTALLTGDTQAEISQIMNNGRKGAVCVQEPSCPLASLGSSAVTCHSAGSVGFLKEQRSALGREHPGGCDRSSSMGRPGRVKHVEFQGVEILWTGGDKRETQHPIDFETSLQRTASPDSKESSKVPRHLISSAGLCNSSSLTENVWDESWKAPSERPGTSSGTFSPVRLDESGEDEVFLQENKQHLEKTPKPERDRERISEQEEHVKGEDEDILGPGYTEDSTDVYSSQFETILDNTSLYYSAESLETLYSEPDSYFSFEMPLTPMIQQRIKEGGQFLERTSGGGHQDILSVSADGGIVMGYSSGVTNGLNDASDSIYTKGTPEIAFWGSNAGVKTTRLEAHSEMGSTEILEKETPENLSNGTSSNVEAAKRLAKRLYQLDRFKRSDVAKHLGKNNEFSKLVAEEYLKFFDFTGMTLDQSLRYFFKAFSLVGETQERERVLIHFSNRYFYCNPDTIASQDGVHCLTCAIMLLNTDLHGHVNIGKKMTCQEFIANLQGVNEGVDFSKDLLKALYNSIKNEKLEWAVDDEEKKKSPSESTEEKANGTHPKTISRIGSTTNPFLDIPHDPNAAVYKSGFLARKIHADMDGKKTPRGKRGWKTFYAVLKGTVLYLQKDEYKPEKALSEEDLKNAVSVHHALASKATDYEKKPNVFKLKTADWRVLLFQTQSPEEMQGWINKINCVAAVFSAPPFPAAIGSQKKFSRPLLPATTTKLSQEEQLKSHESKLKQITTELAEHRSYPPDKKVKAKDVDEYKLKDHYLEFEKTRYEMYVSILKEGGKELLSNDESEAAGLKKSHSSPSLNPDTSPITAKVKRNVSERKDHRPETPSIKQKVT
Sequence of UniProt Q9BZL4 (Q9BZL4 whole entry, looked up): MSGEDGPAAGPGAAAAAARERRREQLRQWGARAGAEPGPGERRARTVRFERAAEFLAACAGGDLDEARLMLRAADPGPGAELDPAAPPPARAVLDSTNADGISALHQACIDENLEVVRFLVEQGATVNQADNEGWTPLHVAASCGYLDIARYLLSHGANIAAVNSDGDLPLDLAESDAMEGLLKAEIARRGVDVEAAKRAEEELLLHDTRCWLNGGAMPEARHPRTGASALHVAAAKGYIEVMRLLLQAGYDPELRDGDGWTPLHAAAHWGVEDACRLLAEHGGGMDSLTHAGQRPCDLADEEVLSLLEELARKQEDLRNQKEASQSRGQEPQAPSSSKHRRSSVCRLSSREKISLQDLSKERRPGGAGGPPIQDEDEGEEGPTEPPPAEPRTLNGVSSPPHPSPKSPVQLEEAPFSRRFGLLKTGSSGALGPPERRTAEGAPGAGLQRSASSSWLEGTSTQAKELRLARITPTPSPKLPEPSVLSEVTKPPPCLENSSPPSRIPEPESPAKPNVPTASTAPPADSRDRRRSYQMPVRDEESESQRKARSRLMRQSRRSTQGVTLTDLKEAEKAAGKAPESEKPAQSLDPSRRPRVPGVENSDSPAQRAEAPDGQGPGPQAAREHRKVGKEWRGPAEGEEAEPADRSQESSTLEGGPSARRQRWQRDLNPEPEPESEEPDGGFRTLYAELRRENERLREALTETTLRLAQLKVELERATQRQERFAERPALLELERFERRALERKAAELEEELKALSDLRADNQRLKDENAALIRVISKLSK
Sequence of UniProt Q14442 (Q14442 whole entry, looked up): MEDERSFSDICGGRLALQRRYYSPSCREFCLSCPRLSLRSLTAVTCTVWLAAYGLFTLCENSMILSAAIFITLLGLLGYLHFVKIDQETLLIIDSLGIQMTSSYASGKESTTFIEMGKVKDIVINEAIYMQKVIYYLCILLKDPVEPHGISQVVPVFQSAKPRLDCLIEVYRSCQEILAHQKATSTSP
Sequence of UniProt P51817 (P51817 whole entry, looked up): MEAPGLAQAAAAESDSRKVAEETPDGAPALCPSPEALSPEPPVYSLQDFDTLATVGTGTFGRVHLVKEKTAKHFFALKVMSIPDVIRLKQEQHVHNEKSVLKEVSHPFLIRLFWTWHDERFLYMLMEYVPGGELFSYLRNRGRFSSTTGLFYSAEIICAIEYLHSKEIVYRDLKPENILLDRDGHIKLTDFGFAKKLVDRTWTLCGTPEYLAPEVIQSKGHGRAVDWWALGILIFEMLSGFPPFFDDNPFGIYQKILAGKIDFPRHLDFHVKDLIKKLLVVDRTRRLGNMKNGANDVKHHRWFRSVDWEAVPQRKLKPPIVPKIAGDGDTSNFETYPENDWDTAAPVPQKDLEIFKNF

Row | Target | log2 fold change [1] | log2 fold change [2] | log2 fold change [3] | log2 fold change [4] | log2 fold change [5] | log2 fold change [6] | log2 fold change [7] | log2 fold change [8] | log2 fold change [9] | log2 fold change [10] | log2 fold change [11] | log2 fold change [12] | log2 fold change [13] | log2 fold change [14] | log2 fold change [15] | log2 fold change [16] | log2 fold change [17] | log2 fold change [18] | log2 fold change [19] | log2 fold change [20]
1 | PRKX (UniProt P51817) | -0.039 | 0.108 | – | – | – | – | – | – | – | – | – | – | – | – | – | – | – | – | – | –
2 | PIGH (UniProt Q14442) | -0.037 | 0.04 | -0.037 | -0.012 | -0.179 | -0.034 | 0.036 | 0 | 0.04 | -0.062 | 0.033 | -0.01 | -0.053 | 0.099 | 0.009 | 0.056 | – | – | – | –
3 | PSMA3 (UniProt G3V4X5) | 0.159 | – | -0.277 | – | – | – | – | – | – | 0.149 | -0.081 | – | – | – | 0.174 | 0.067 | – | – | – | –
4 | PPP1R12C (UniProt Q9BZL4) | -0.085 | -0.118 | – | -0.198 | – | -0.011 | -0.001 | 0.091 | 0.018 | – | -0.009 | 0.612 (active) | -0.065 | – | -0.018 | -0.219 | -0.016 | 0.069 | -0.26 | -0.213
5 | PUF60 isoform 2 (UniProt Q9UHX1) | -0.089 | -0.257 | – | – | -0.591 | 0.163 | – | 0.193 | 0.04 | – | 0.173 | – | -0.173 | 0.043 | -0.103 | -0.159 | – | – | – | –
6 | PCF11 (UniProt O94913) | -0.099 | 0.179 | -0.137 | – | 0.211 | – | -0.149 | – | – | 0.051 | -0.533 | 0.078 | – | -0.095 | 0.007 | 0.168 | – | – | – | –
7 | PSMD8 (UniProt K7EK21) | – | – | – | – | 0.485 | – | – | – | – | – | – | – | – | -0.216 | – | – | – | – | – | –
8 | PHLDB1 isoform 2 (UniProt Q86UU1) | -0.112 | 0.14 | -0.307 | 0.058 | -0.043 | -0.759 (active) | -0.281 | -0.126 | 0.108 | 0.032 | -0.053 | 0.117 | -0.073 | 0.061 | 0.016 | 0.057 | – | 0.136 | -0.265 | -0.128
9 | PTPA (UniProt A6PVN8) | -0.122 | 0.114 | – | 0.083 | 0.1 | -0.002 | -0.048 | -0.069 | -0.203 | – | -0.04 | -0.084 | 0.075 | -0.075 | 0.05 | 0.232 | -0.116 | -0.134 | 0.008 | 0.013
10 | PPP2R5B (UniProt Q15173) | 0.006 | -0.023 | – | – | – | 0.16 | -0.277 | – | -0.002 | – | – | -0.057 | -0.047 | – | – | -0.067 | – | -0.187 | 0.095 | -0.042
11 | PAN2 (UniProt Q504Q3) | -0.052 | – | – | – | – | -0.032 | – | – | 0.299 | – | – | – | 0.013 | – | – | – | – | -0.123 | -0.02 | -0.09
12 | PMVK (UniProt Q15126) | 0.057 | -0.025 | – | 0.02 | 0.083 | -0.055 | -0.705 (active) | -0.186 | 0.333 | – | – | -0.203 | -0.308 | -0.098 | – | – | 0.088 | -0.214 | -0.064 | -0.139
13 | PSD3 (UniProt Q9NYI0) | – | -0.035 | 0.071 | – | -0.047 | – | – | – | – | -0.02 | -0.075 | – | – | -0.002 | 0.071 | -0.062 | – | -0.117 | 0.029 | 0.014
14 | PHRF1 (UniProt Q9P1Y6) | – | -0.099 | – | – | – | – | – | – | – | – | -0.296 | – | – | – | 0.084 | 0.159 | – | – | – | –
15 | PNPLA4 (UniProt P41247) | -0.339 | 0.826 (active) | -0.651 (active) | – | 0.559 | -0.095 | – | -0.005 | 0.117 | 0.895 (active) | -0.093 | – | -0.165 | 0.156 | 0.078 | -0.039 | 0.319 | 0.128 | -0.019 | -0.001
16 | POLB (UniProt P06746) | – | – | – | -0.003 | 0.036 | -0.178 | 0.081 | 0.077 | -0.045 | – | -0.1 | -0.081 | -0.04 | 0.143 | -0.133 | 0.043 | -0.078 | -0.103 | -0.134 | 0.009
17 | PLCXD1 (UniProt Q9NUJ7) | -0.642 (active) | – | – | – | – | – | – | – | – | – | -0.145 | – | – | – | -0.099 | – | – | – | – | –
18 | PSMA3 (UniProt H0YJ03) | – | – | 0.081 | – | 0.099 | 0.092 | – | -0.049 | -0.07 | 0.072 | -0.213 | – | 0.133 | 0.036 | -0.017 | 0.02 | – | – | – | –
